PubChem BioAssay (NCATS)
Records with an inconclusive call do not appear. Where a call stands in place of a potency, no number is given. Activity calls are given as the source filed them. Calls come from the whole dose curve; as a rule, active = well fitted cell-killing curve with a large enough effect; inconclusive = small, poorly fitted or top-dose-only effect; inactive = no such curve, though single readings can be large or run the other way.
Potency is the fitted concentration of half-maximal effect.

Assay: qHTS of pediatric cancer cell lines to identify multiple opportunities for drug repurposing: Primary screen for MG 63 (6-TG R) cells (AID 1347105); note: nearly all actives have a fitted effect of over 50% in size
Details: MG 63 (6-TG R) viability, CellTiter-Glo, 48 h; series mostly up to 46 µM
From the text: Drug repurposing or repositioning has been offered as a strategy for drug development in oncology programs. This approach has special potential for childhood cancers and other rare or orphan diseases, where the expected return on new drug development has been a disincentive to pharmaceuticals. […] In this project we exploit the poly-pharmacology of drugs to discover new indications via phenotypic screening of a panel of 19 well-characterized cell lines derived from solid tumors seen in children and adolescents. The goal is to identify approved drugs with previously unrecognized anticancer properties that has the potential to reveal new mechanisms and biological processes involved in carcinogenesis or drug resistance. We employed a titration-based paradigm (quantitative high-throughput screening or qHTS), where all compounds were tested at multiple concentrations for their effect on cell viability. Concentration-response curves (CRCs) were derived directly from the primary screen, and both potency and efficacy values were used to identify compounds with robust bioactivity profiles. We screened the NIH Chemical Genomics Center (NCGC) Pharmaceutical Collection (NPC) and Mechanism Interrogation Plate (MIPE) small molecule collections of approved and investigational compounds against these cell lines; and measured metabolically active cells after 48 hours of compound treatment as a proxy for cell viability. […] Assay Submitter: Nathalia J. Martinez, National Center for Advancing Translational Sciences, National Institutes of Health, Rockville, MD, USA; email: natalia.martinez@nih.gov Shen, M et al. Quantitative high-throughput phenotypic screening of pediatric cancer cell lines identifies multiple opportunities for drug repurposing. Oncotarget 2017 Dec 19;9(4):4758-4772. PMID 29435139.
The cells were obtained from University of North Carolina (UNC), Pediatric Preclinical Testing Program (PPT), and Coriell Institute (CI). qHTS cell viability assay: Cells were assayed in growth media at a density of 500-1,000 cells/well. Five microliters of cells were dispensed into 1,536-well, white, solid-bottom, TC-treated plates (Greiner Bio One) using a multidrop dispenser and incubated at 37 degrees C, 5% CO2, under a humidified atmosphere for 5 hours. Twenty-three nanoliters of compounds and controls (neutral control DMSO or positive control bortezomib at final concentration of 2.3 µM) were subsequently transferred by Kalypsys pintool. For primary screens, the MIPE collection was tested at 11-point dilutions (final concentrations range from 0.78 nM to 46 µM) and the NPC collection at 8-point dilutions (final concentrations range from 0.59 nM to 46 µM). Compounds tested in follow-up screens were assayed at 11-point dilutions. Cells were incubated for 48 hours, followed by addition of 3 µL of CellTiter-Glo (Promega). After a 15 min incubation at room temperature, samples were analyzed for luminescence intensity using a ViewLux High-throughput CCD imager equipped with clear filters.
With `Cc1nc2c([nH]1)CCN(C(=O)c1ccc(NC(=O)c3ccccc3-c3ccccc3)cc1)c1ccccc1-2` the Potency was “inactive”. In the case of `CC1CNc2c(cccc2S(=O)(=O)N[C@@H](CCCN=C(N)N)C(=O)N2CC[C@@H](C)C[C@@H]2C(=O)O)C1` (stereo not given in full), the Potency is reported as “inactive”. For `COC(=O)[C@H](c1ccccc1Cl)N1CCc2sccc2C1`, the Potency was “inactive”. For `C[C@@H](O[C@H]1OCCN(Cc2n[nH]c(=O)[nH]2)[C@@H]1c1ccc(F)cc1)c1cc(C(F)(F)F)cc(C(F)(F)F)c1`, the Potency was 23.5 µM (active). With `CN(C)CCN(C)C(=O)c1ccc(NC(=O)Nc2ccc(-c3nc(N4CCOCC4)c4ccn(CC(F)(F)F)c4n3)cc2)cc1` the Potency was 0.187 µM (active). With `COc1cc2c(cc1OC)[C@@H]1Cc3ccc(OC)c(OC)c3CN1CC2` the Potency was “inactive”. With `O=S(=O)(NCCNCC=Cc1ccc(Br)cc1)c1cccc2cnccc12` the Potency was 14.8 µM (active). For `C[C@@H]1[C@H](O)[C@@H](C)C=CC=CC=CC=CC=CC=CC=C[C@H](O[C@@H]2O[C@H](C)[C@H](O)[C@H](N)[C@@H]2O)C[C@@H]2O[C@](O)(C[C@@H](O)C[C@@H](O)[C@H](O)CC[C@@H](O)C[C@@H](O)CC(=O)O[C@H]1C)C[C@H](O)[C@@H]2C(=O)O`, the Potency was “inactive”. For `N#Cc1c(N(CC(=O)O)CC(=O)O)sc(C(=O)O)c1CC(=O)O`, the Potency was “inactive”. In the case of `O=c1cc(-c2ccc(O)c(O)c2)oc2cc(O)cc(O)c12`, the Potency is reported as “inactive”. For `Nc1ncnc2c1ncn2[C@@H]1O[C@H](CO)[C@@H](O)[C@@H]1O`, the Potency was 3.72 µM (active). With `C[C@@]1(C(=O)Nc2ccc(F)nc2)CCCN1c1nc(Nc2cc(C3CC3)[nH]n2)c2cccn2n1` the Potency was 11.8 µM (active). With `O=C1CCCC(=O)C1C(=O)c1ccc(C(F)(F)F)cc1[N+](=O)[O-]` the Potency was “inactive”. In the case of `CN[C@@H](C)[C@H]1[C@H](O)C[C@@]2(C)[C@@H]3CC[C@H]4C(C)(C)[C@@H](NC)CC[C@@]45C[C@@]35CC[C@]12C`, the Potency is reported as “inactive”. In the case of `N[C@@H](CC(=O)N1CCn2c(nnc2C(F)(F)F)C1)Cc1cc(F)c(F)cc1F`, the Potency is reported as “inactive”. For `CC(=O)OCC(=O)[C@@]1(O)CC[C@H]2[C@@H]3CCC4=CC(=O)C=C[C@]4(C)[C@@H]3[C@@H](O)C[C@@]21C`, the Potency was “inactive”. With `CCCCN(CCCC)CC(O)c1cc(Cl)cc2c1-c1ccc(Cl)cc1C2=Cc1ccc(Cl)cc1` (stereo not given) the Potency was “inactive”. In the case of `O=C(Nc1ccc(OC(F)(F)F)cc1)c1sccc1NCc1ccnc2ccccc12`, the Potency is reported as “inactive”. With `CCOC(=O)[C@@H](N)CCC(=O)N[C@@H](CSCc1ccccc1)C(=O)N[C@@H](C(=O)OCC)c1ccccc1` the Potency was “inactive”. For `O=C(O)C1=CC(O)C(O)[C@H](O)C1` (stereo not given in full), the Potency was “inactive”. For `CCNC(=O)CCCC=CC[C@@H]1[C@H](C=CC(O)CCc2ccccc2)[C@@H](O)C[C@@H]1O` (stereo not given in full), the Potency was “inactive”. In the case of `CC=C1C2C=C(C)CC1(N)c1ccc(=O)[nH]c1C2` (stereo not given), the Potency is reported as “inactive”. For `CC1(C)[C@H]2CC[C@]3(C)[C@@H](C(=O)C=C4[C@@H]5C[C@@](C)(C(=O)O)CC[C@]5(C)CC[C@]43C)[C@@]2(C)CC[C@@H]1O`, the Potency was “inactive”. With `C[C@@H]1CCO[C@H]2Cn3cc(C(=O)NCc4ccc(F)cc4F)c(=O)c(O)c3C(=O)N12` the Potency was “inactive”. With `O=C(c1ccc(F)c(F)c1Nc1ccc(I)cc1F)N1CC(O)([C@H]2CCCCN2)C1` the Potency was 29.6 µM (active). For `CCOC(=O)c1c(CSc2ccccc2)n(C)c2cc(Br)c(O)c(CN(C)C)c12`, the Potency was “inactive”. With `O=C(CC12CC3CC(CC(C3)C1)C2)Nc1cccc2nc(NCCNCCO)ccc12` the Potency was 14.8 µM (active). In the case of `CO[C@H]1/C=C\O[C@@]2(C)Oc3c(C)c(O)c4c(O)c(c(C=NN5CCN(C6CCCC6)CC5)c(O)c4c3C2=O)NC(=O)C(C)=CC=C[C@H](C)[C@H](O)[C@@H](C)[C@@H](O)[C@@H](C)[C@H](OC(C)=O)[C@H]1C`, the Potency is reported as 0.59 µM (active). In the case of `COC(=O)Nc1ccc(-c2nc(N3CCOCC3)c3cnn(C4CCN(C(=O)OC)CC4)c3n2)cc1`, the Potency is reported as 0.469 µM (active). For `O=C(O)C1=CO[C@@H](O[C@@H]2O[C@H](CO)[C@H](O)[C@H](O)[C@H]2O)[C@@H]2C(CO)=CC[C@H]12`, the Potency was “inactive”. For `Cc1ccccc1C(C(=O)NC1CCCCC1)N(C(=O)CNc1ccc(C#N)cc1)c1cccc(F)c1` (stereo not given), the Potency was “inactive”. With `CN(C)CCCNC(=O)c1ccc(-c2cc(O)c3ncccc3c2)cc1` the Potency was “inactive”. For `CN1c2ccccc2C(=O)N2CCc3c([nH]c4ccccc34)C21` (stereo not given), the Potency was “inactive”. In the case of `COc1nc(C)cnc1NS(=O)(=O)c1cccnc1-c1ccc(-c2nnco2)cc1`, the Potency is reported as “inactive”. With `Nc1nc(Cl)nc2c1ncn2[C@@H]1O[C@H](CO)[C@@H](O)[C@H]1F` the Potency was 1.18 µM (active). With `CCC(C)SSc1ncc[nH]1` (stereo not given) the Potency was 23.5 µM (active). For `CC1CCN(c2cc(N3CCN(C)CC3)ccc2NC(=O)c2cc(C#N)c[nH]2)CC1`, the Potency was “inactive”. With `CN1CCN(c2ncc(-c3cc(Cl)cc(Cl)c3Cl)c(N)n2)CC1` the Potency was “inactive”. For `CC(NCCc1ccc(O)cc1)C(O)c1ccc(O)cc1` (stereo not given), the Potency was “inactive”. For `COC(=O)N1CCN(Cc2cccc(NC(=O)Nc3ccc(C)nc3)c2F)CC1`, the Potency was “inactive”.
